In the library only some 3.3% were active in any assay of this set; here they are far more common.
PHOSPHO1 inh – blocks human PHOSPHO1 phosphatase activity; Q8TCT1; recombinant PHOSPHO1, absorbance phosphatase assay; inhibition, % at 13.3 µM; 290,000 compounds, 1.1% hits; in the data active means inhibition above about 60%
Efflux pump inh – blocks antifungal efflux pumps in multiplex yeast assay; S. cerevisiae Candida pump triplex, Nile Red efflux; inhibition, % at 10 µM; 330,000 compounds, 0.44% hits; AID 485275;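 active means plate passing quality check with inhibition over a set limit, or well fluorescence over plate mean plus 4 SD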;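 further: Nile Red retained in pooled yeast measured as flow cytometry median fluorescence; 0% = buffer negative control and 100% = Enniatin B positive control; higher means more Nile Red kept so more efflux inhibition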
Cardio protect – protects H9c2 cardiomyocytes from peroxide injury; protection from H2O2 cell death, % at 20 µM; H2O2 injury protection, ATPLite, 2 h; 360,000 compounds, 0.63% hits; AID 588492;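 active means compounds giving at least 50% protection of heart cells from peroxide-induced death in the single-dose screen, raw or plate-pattern-corrected value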;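 further: 0% = DMSO wells with peroxide and 100% = DMSO wells without peroxide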
KCC2 mod – modulates chloride dependent transport by human KCC2. Q9H2X9. KCC2 cells, thallium flux FluoZin-2 fluorescence. B-score of Tl+ flux slope (higher = more flux/activation; lower = inhibition) at 10 µM. 190,000 compounds, 2.2% hits;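 active means thallium flux slope and its plate-corrected score both differing from the plate sample mean at a set confidence after two filtering rounds, in either direction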;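 further: slope of fluorescence scaled to starting intensity during 10 to 20 s after thallium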
Target sequence (Q9H2X9 whole entry, looked up): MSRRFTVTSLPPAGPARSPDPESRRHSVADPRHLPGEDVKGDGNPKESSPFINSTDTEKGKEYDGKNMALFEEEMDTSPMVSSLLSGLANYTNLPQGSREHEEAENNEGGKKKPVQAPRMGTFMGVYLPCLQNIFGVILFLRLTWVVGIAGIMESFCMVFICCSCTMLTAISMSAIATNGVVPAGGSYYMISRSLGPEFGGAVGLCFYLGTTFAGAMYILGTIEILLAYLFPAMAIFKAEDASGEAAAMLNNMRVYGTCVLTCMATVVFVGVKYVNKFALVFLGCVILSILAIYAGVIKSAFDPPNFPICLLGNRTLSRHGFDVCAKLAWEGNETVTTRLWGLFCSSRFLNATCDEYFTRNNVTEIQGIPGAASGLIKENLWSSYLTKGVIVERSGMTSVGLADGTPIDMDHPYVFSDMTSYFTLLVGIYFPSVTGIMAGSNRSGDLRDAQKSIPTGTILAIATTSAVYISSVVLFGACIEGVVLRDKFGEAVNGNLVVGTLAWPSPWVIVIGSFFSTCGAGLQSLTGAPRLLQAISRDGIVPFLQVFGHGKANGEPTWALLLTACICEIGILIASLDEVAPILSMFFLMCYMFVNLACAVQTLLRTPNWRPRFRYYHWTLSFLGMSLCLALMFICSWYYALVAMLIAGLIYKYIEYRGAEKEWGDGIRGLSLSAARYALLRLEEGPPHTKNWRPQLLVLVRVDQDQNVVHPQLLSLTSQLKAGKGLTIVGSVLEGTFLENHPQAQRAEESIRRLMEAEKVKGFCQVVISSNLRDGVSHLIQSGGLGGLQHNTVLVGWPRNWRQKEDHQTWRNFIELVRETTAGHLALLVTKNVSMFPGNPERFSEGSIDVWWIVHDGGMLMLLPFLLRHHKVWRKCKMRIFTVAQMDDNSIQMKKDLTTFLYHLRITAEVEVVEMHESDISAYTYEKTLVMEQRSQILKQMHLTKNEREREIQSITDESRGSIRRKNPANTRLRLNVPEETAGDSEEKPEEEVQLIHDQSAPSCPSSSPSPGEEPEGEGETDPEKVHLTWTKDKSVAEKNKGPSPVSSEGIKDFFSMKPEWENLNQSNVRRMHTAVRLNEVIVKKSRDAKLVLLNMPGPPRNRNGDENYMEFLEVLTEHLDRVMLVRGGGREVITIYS
Calb FLC – C. albicans growth modulation with fluconazole. C. albicans CaCi-2 (fluconazole-resistant clinical isolate) + fluconazole, Alamar Blue growth, 48 h. growth inhibition, % (concentration not given with the values). 300,000 compounds, 0.57% hits. AID 1979;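 active means growth inhibition above about 58% in most replicates, limit read from the data, passing the limit was not always enough; inconclusive means exactly half the replicates above a set limit; inactive means most replicates below a set limit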;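 further: all wells also contain fluconazole at 8 µg/ml as a sub-toxic cotreatment; 0% = median of DMSO wells and 100% = median of geldanamycin control wells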
Active calls of the source: *; ? = inconclusive; · = no result shown.

SMILES | PHOSPHO1 inh | Efflux pump inh | Cardio protect | KCC2 mod | Calb FLC
CCc1c(C)[nH]n(-c2ccc(Oc3ccccc3)c(S(=O)(=O)O)c2)c1=O | 65.4* | 0.0 | -2.2 | 0.661 | ·
O=C(COC(=O)COc1ccccc1)NCc1ccc2c(c1)OCO2 | · | 0.2 | 2.0 | · | ·
NC(=O)CSc1nnc(-c2ccco2)n1-c1ccc(F)cc1 | · | · | 4.6 | · | ·
O=C(C(=O)N1CCN(c2cccc(Cl)c2)CC1)c1cn(CC(=O)N2CCOCC2)c2ccccc12 | 11.6 | -0.1 | -1.0 | · | 12.1
CN1CCN(CC(=O)N2CCn3c4c(c5cc(C6CCCCC6)ccc53)CCCC42)CC1 (centres undefined) | -24.6 | 0.2 | -19.5 | 0.204 | 110.6*
O=C(CCc1nc2ccccc2c(=O)[nH]1)Nc1ccc(F)c([N+](=O)[O-])c1 | -19.7 | 0.2 | 50.1* | 0.987 | 2.9
C=CCn1c(SCC(=O)Nc2ccc(OC)cc2)nnc1-c1cnccn1 | 26.1 | 0.2 | 5.6 | · | 0.0
CC(C)(C)OC(=O)CNC(=O)c1[nH]cnc1C(=O)NCC(=O)OCc1ccccc1 | -35.5 | 0.0 | 104.9* | · | 2.7
COCCCn1c(=O)c2ccccc2n(CC(=O)Nc2ccc3c(c2)OCCO3)c1=O | 22.4 | 0.1 | -0.7 | · | 0.7
Cc1cc(C)c(C(=O)N(CCN(C)C)CC2CCCN(Cc3ccccc3F)C2)o1 (centres undefined) | 38.3 | 0.1 | 14.2 | · | 2.7
CCOC(=O)c1cnc(-n2nc(C)cc2C)nc1NCc1ccccc1 | 55.2 | 0.2 | 63.3* | · | -12.9
O=C(N/N=C\c1cn(-c2ccccc2)nc1-c1ccccc1)c1ccc2c(c1)OCO2 | 8.9 | 0.1 | 52.5* | 0.0981 | 5.1
Cc1nn(-c2ccccc2)c(N)c1N=Nc1ccc(Cl)cc1 | 3.4 | 0.0 | -3.0 | 0.0638 | 98.4*
O=S(=O)(CC(O)COc1ccccc1Cl)c1ccccc1 (centres undefined) | 66.1* | -0.3 | 6.9 | -0.943 | 4.5
COc1ccc(-c2nc(CN3CCN(c4ncnc5ccccc45)CC3)c(C)o2)c(OC)c1 | 64.2* | -0.1 | -24.9 | -2.76 | -11.4
O=C(N/N=C/c1c(O)ccc2ccccc12)Nc1ccccc1 | · | 0.1 | · | · | -3.0
O=c1cc(O)n(-c2ccc(Cl)cc2)c(=S)[nH]1 | 81.6* | -0.1 | -7.0 | 0.0871 | -2.3
COc1cc(C)nc(NC(=O)NC(=O)c2ccc(C(F)(F)F)cc2)n1 | 23.9 | -0.1 | 1.1 | · | 5.8
Cc1ccccc1C(=O)c1cccn1CC(=O)NCc1ccccc1Cl | 44.5 | -0.1 | -9.8 | · | -5.9
O=C(COC(=O)Cn1ccc(=O)[nH]c1=O)Nc1ccc(F)cc1 | · | 0.3 | 5.1 | · | ·
CCN(CC)CCn1c2c(c(SCC(=O)Nc3cccc(C(C)=O)c3)nc1=O)CCCC2 | · | · | 74.6* | · | 24.3
O=C(O)/C=C/c1cn(-c2ccccc2)nc1-c1ccc2c(c1)OCCO2 | 15.7 | -0.1 | 1.6 | -1.1 | 30.8
Nc1ccc(N2CCN(c3ccc(F)cc3)CC2)cc1 | 38.5 | -0.1 | -1.5 | 0.338 | 102.6*
O=C1CCCC2=C1C(c1ccc(O)c(O)c1)Nc1ccc3ccccc3c12 (centres undefined) | · | -0.1 | 1.6 | · | 3.2
O=C1NC(=S)S/C1=C/c1ccc(OC(=O)c2ccco2)cc1 | 46.9 | 0.2 | -16.5 | · | 6.9
SMILES | PHOSPHO1 inh | Efflux pump inh | Cardio protect | KCC2 mod | Calb FLC
COC(=O)c1cccc(Nc2nc(-c3cccnc3)nc3ccccc23)c1 | 24.0 | 0.0 | 51.2* | -0.866 | 16.3
O=C(COc1ccc(Br)cc1Br)NC(=S)N1CCCc2ccccc21 | 82.7* | -0.1 | -0.5 | 10.5* | -6.9
CC(C)Cn1c(N)c(C(=O)CSc2n[nH]c(N)n2)c(=O)n(C)c1=O | · | 0.1 | 6.0 | · | ·
CN(CC(=O)Nc1ccccc1Cl)C(=O)c1ccc(-c2cccc(C(F)(F)F)c2)o1 | · | 0.0 | -8.6 | · | -9.6
Cc1ccccc1NC(=O)CSc1ccc(-c2ccccn2)nn1 | 32.2 | -0.1 | 2.4 | · | -2.0
O=C(NN=Cc1c(O)ccc2ccccc12)c1ccncc1 | · | · | 48.1 | · | ·
O=C(Nc1ccccc1C(=O)NCc1ccco1)c1ccco1 | -25.0 | 0.0 | 6.7 | · | 3.1
Cc1csc2ncc(C(=O)N3CCc4ccccc43)c(=O)n12 | · | 0.0 | -1.2 | -2.85* | -2.9
O=C(Nc1ccccc1)N1CCCC(CNS(=O)(=O)Cc2ccccc2)C1 (centres undefined) | 47.1 | -0.2 | 1.5 | -0.911 | -0.5
O=C(C1CC(=O)N(c2ccccc2)C1)N1CCCCCC1 (centres undefined) | 37.7 | -0.1 | 0.2 | · | 3.1
CCOCCCNC(=O)/C(C#N)=C/c1ccc(-c2ccc(S(=O)(=O)N3CCOCC3)cc2)o1 | 2.4 | -0.1 | 20.2 | -0.0653 | -4.9
CCCCc1ccc(NC(=O)CSc2nnc(C)c(=O)n2N)cc1 | 62.8* | -0.1 | -6.0 | · | -5.4
COc1ccc(C(=O)N2CCCC(CCC(=O)NCc3ccccc3F)C2)c(OC)n1 (centres undefined) | 18.5 | -0.3 | 0.3 | · | 2.1
O=C(Nc1ccc(CN2CCOCC2)cc1)c1cc2ccccc2o1 | -21.9 | -0.1 | -9.0 | -0.759 | ?
COc1cccc(C2CC(=O)N3CN(c4cccc(Cl)c4C)CSC3=C2C#N)c1OC (centres undefined) | 88.1* | 0.0 | 6.8 | · | -3.5
COC(=O)c1sc(S(=O)(=O)NCCCN(C)C)c(C(=O)OC)c1C | 79.8* | -0.5 | 4.5 | 0.123 | -0.4
COc1cc2c(cc1OC)-c1cc3ccc4c(c3c[n+]1CC2)OCO4 | 8.4 | 1.8 | 5.6 | 0.259 | 21.0
O=C(NC1CCSc2ccccc21)c1ccccc1Br (centres undefined) | -15.9 | -0.1 | 3.9 | · | -30.2
Cc1cccc(NC(=O)c2ccc(Cn3cc(C(F)(F)F)ccc3=O)cc2)c1 | 64.6* | -0.2 | 6.0 | 0.176 | 3.3
Cc1ccc2sc(NNC(=O)c3cc(-c4cccs4)nc4ccccc34)nc2c1C | -1.2 | 0.4 | · | -0.225 | -6.9
CC1CCC(C(=O)c2c(O)c3ccccc3oc2=O)CC1 (centres undefined) | 0.3 | -0.2 | 2.0 | 0.814 | 108.4*
O=C(NCC(=O)N1CCN(c2ccccc2O)CC1)c1cccs1 | · | 0.0 | 4.7 | · | 15.4
CCc1ccccc1NC(=O)CN1C(=O)c2ccccc2S1(=O)=O | -1.8 | 0.3 | -3.4 | · | 6.1
CN1CCN(c2nc(NCc3ccco3)nc(N)c2[N+](=O)[O-])CC1 | 60.5* | 0.0 | 2.4 | 0.141 | 0.9
Cc1ccc(N2C(=O)[C@@H]3[C@H](C2=O)C2c4ccccc4C=CN2[C@@H]3C(=O)c2ccco2)cc1 (some centres undefined) | 73.8* | · | 19.4 | · | ·
Cc1cc(C)cc(NC(=O)CSc2ccc(-c3ccccn3)nn2)c1 | 56.2 | 0.2 | 67.4* | · | 0.5
CCOC(=O)N1CCN(C(=O)Nc2sc3nc4n(c(=O)c3c2C)CCC(C)CC4)CC1 (centres undefined) | 73.8* | 0.0 | 14.2 | -0.336 | 8.4
Brc1ccccc1C1=Nn2c(nnc2-c2ccccc2)SC1 | 83.3* | 0.2 | -7.8 | -0.804 | -2.0

Bioassay records from PubChem.
